Experimental data reported in PubChem BioAssay AID1233 (SRMLSC, 2008).
Measured potencies and affinities stand elsewhere.

Each compound was assayed against HMG-CoA reductase [Enterococcus faecalis] (UniProt Q9FD70) (assay: class II HMG-CoA reductase inhibition potency – biochemical, Enterococcus faecalis, confirmation (AID 1233;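 also: 0% = full reaction carrier wells and 100% = background wells lacking mevalonate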)). Settings: purified E. faecalis HMGR, NADPH absorbance 340 nm kinetics; series mostly up to 100 µM; inhibition: at the top concentration.

inhibition, inactive:
OCc1ccccc1CNCc1ccccc1 0.24%, COc1cccc(-c2nnc3sc(-c4cccs4)nn23)c1 -8.43%, Cc1ccc(SC(=O)COc2ccc(C)c(C)c2)cc1 -1.62%, Brc1ccc(/C=N/Nc2ncnc3c2cnn3Cc2ccccc2)cc1 -21.9%, CC(C)(C)c1ccc(C(=O)Nc2ccc(NC(=O)c3ccco3)cc2)cc1 -4.08%, Cc1c(NS(=O)(=O)c2ccc3c(c2)Cc2ccccc2-3)c(=O)n(-c2ccccc2)n1C -2.26%, COc1cc(C2CC(=O)N(CC(=O)NCC3CCCO3)c3ccccc3S2)cc(OC)c1OC (centres undefined) -0.73%, COc1ccc(N=C2C(=O)Nc3ccccc32)cc1 -0.06%, Cc1cc(-c2ccccc2)nc(SCC(=O)N2CCCC2)n1 0.13%, CCOC(=O)c1c(NC(=O)CSc2nnc(C)s2)sc2c1CCC(CC)C2 (centres undefined) -5.44%, CC(C)c1ccc(NC(=O)COC(=O)/C=C/c2cccc(Br)c2)cc1 -6.09%, COC(=O)CNC(=O)CSc1nnc2cc(C)c3ccccc3n12 -1.92%, COCC(C)NC(=O)CSc1nc(-c2ccccc2)c(-c2ccccc2)o1 (centres undefined) -5.68%, CC(=O)Nc1ccc2c(c1)OCCO2 -4.59%, O=C(CNC(=O)c1ccccc1)N/N=C/c1cccs1 0.73%, C=CCn1cnc2c(c1=O)c1nc3ccccc3nc1n2/N=C/c1cc(OC)c(OC)c(OC)c1 -0.47%, Fc1ccccc1Cn1cnc(NC(=S)NCCc2ccccc2)n1 -8.26%, COc1ccccc1Sc1ccccc1/C=N/NC(N)=O -10.8%, O=C(Nc1cccc(Br)c1)c1ccc2nc(N3C(=O)CCC3=O)sc2c1 -0.95%
